Compounds without any hit were thinned out: in the full panel of roughly 83,000, 20% have a hit.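 Activity criterion: percent growth below 10, measured after cells in 96-well plates were exposed to a single compound concentration for 48 hours.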 Unmarked numbers belong to inactive results.
Test system: OVCAR-5 ovarian
Experiment: NCI-60 one-dose screen, 48 h (100 = growth as untreated, 0 = no growth, -100 = all killed)
Conditions: 10 µM unless noted

| SMILES | growth [%] |
| --- | --- |
| CC(C)(C)CC(C)(C)c1ccc(OCCOCC[N+](C)(C)CC(=O)[O-])cc1 | 102 |
| CN(CSc1ccc(Cl)cc1)c1ccc(CSc2ccc(Cl)cc2)cc1 | 120 |
| COc1ccc(C2(Cl)c3ccccc3N(c3ccccc3)c3ccccc32)cc1 | 17 |
| CCCCC(=O)OC1CCCCC1C (stereo not drawn) | 90.9 |
| O=P(O)(c1ccccc1)c1ccccc1I | 103 |
| O=c1[nH]c(=S)[nH]c2nc[nH]c12 | 90.5 |
| OCC(CO)(CCl)CCl | 98.1 |
| C#CCC(C)(O)/C=C/C1=C(C)CCCC1(C)C (stereo not drawn) | 88.7 |
| O=c1[nH]ncc(Br)c1Br | 115 |
| Cc1ccc2[nH]cc(-c3nc(-c4cn(C)c5ncccc45)cs3)c2c1 | 108 |
| CC(=O)OC(C)COc1ccc(-c2ccccc2)cc1 (stereo not drawn) | 96.8 |
| Fc1ccc2[nH]cc(-c3nc(-c4c[nH]c5ncccc45)cs3)c2c1 | 86.1 |
| CCC(CC)C(=O)OC(C)COc1ccc(C(C)(C)C)cc1 (stereo not drawn) | 100 |
| CCCCC/C(=C\c1ccccc1)C1OC(C)C(C)O1 (stereo not drawn) | 93.7 |
| N=C(N)c1ccc(S(N)(=O)=O)cc1 | 88.2 |
| O=C1C=C(C(O)c2ccc(O)cc2)C(=O)c2ccccc21 (stereo not drawn) | 99.7 |
| N#C/C(=C\c1ccc(-c2ccc(F)cc2)o1)c1nc(-c2ccco2)cs1 | 65.1 |
| Cc1ccc(-c2ccc(/C=C(\C#N)c3nc(-c4ccco4)cs3)o2)cc1 | 77.5 |

— PubChem BioAssay (NCI)
